According to PubChem BioAssay (EPA / NIEHS):
Calls of active or inactive are those of the source. The calls were made as follows: active = hit-call score of the fitted dose curve at least 0.9, where 1 is the maximum; inactive = score below 0.9.

read-out: Monocyte Chemoattractant Protein-1 (MCP1), CCL2 (gene 6347); experiment: BSK_IMphg_MCP1: BioMAP Diversity Plus: IMphg Assay for Monocyte Chemoattractant Protein-1 (MCP1) Biomarker Activity (AID 2284253); conditions: primary human endothelial cells with macrophages
Experimental: BSK_IMphg is a cell-based, multiplexed-readout assay that uses venular endothelial cells and macrophages, a human vascular primary cell, with measurements taken at 24 hours after chemical dosing in a microplate: 96-well plate.BSK_IMphg_MCP1 is an assay component measured in the BSK_IMphg assay. It measures MCP-1 antibody related to regulation of gene expression using ELISA technology.Data from the assay component BSK_IMphg_MCP1 was analyzed at the endpoint, BSK_IMphg_MCP1, in the positive analysis fitting direction relative to DMSO as the negative control and baseline of activity. Using a type of binding reporter, gain or loss-of-signal activity can be used to understand protein changes. To generalize the intended target to other relatable targets, this assay endpoint is annotated to the 'cytokine' intended target family, where the subfamily is 'chemotactic factor'.
The levels of cell surface (or secreted, indicated by the prefix "s") biomarker endpoints were measured by ELISA. Overt cytotoxicity to cells in confluent adherent cultures (all systems other than the BT system) was assessed by measuring total protein levels using sulforhodamine B (SRB) staining in parallel cultures at the time of biomarker measurements, indicated as SRB endpoints. For proliferation assays for adherent cell types, individual cell types are cultured at sub-confluence and relative cell numbers quantified by SRB staining at time points optimized for each system (48 h: 3C and CASM3C systems; 72 h: BT and HDF3CGF systems; 96 h: SAg system). SRB was performed by staining cells with 0.1% SRB after fixation with 10% TCA and reading wells at 560 nm.Viability and proliferation of PBMC (T cells) was quantified by Alamar Blue reduction for the SAg and BT systems. For PBMC viability (referred to as PBMC Cytotoxicity within the assay endpoint names), cells were plated (75,000/well in a 96-well plate) and then chemical samples added for 1 h before addition of activators, SEB and TSST-1 (20 ng/mL final concentration each). Cells were incubated for 90 h. Then, Alamar Blue (20 uL/well) (Invitrogen, Cat DAL1100) was added for 6 h, and the plates were read with a fluorescence microplate reader at 546/580 nm (excitation/emission). For PBMC proliferation, cells were plated and activated as above but incubated for only 16 h prior to addition of Alamar Blue. Plates were read after 6 h.

Row | SMILES | outcome
1 | O=S(=O)(O)CCC(F)(F)C(F)(F)C(F)(F)C(F)(F)C(F)(F)C(F)(F)F | inactive
2 | OCCC(F)(F)C(F)(F)C(F)(F)C(F)(F)F | inactive
3 | C[Si](C)(C)C(F)(F)C(F)(F)C(F)(F)F | inactive
4 | FC(F)(F)C(F)(F)C(F)(F)C(F)(F)C(F)(F)C(F)(F)I | inactive
5 | O=C(Cl)C(F)(F)C(F)(F)C(F)(F)C(=O)Cl | inactive
6 | FC(F)C(F)(F)COCC1CO1 (stereo not given) | inactive
7 | FC(F)=C(F)C(F)(F)C(F)(F)C(F)(F)C(F)(F)C(F)(F)C(F)(F)F | inactive
8 | NCC(F)(F)C(F)(F)C(F)(F)C(F)(F)F | inactive
9 | FC(F)(F)COC(OCC(F)(F)F)OCC(F)(F)F | inactive
10 | OC(O)(C(F)C(O)(O)C(F)(F)F)C(F)(F)F | inactive
